Type in all cases: functional
Assay [1] has as its target Solute carrier family 2, facilitated glucose transporter member 1 (Homo sapiens) (UniProt P11166). The assay can be described thus: ST_JUDE_LEISH: Cytotoxicity at 2uM final concentration against transgenic Leishmania Mexicana promastigotes LmGLUT1 that are glucose transport deficient and complemented with the human glucose transporter GLUT1. Activity is measured by DNA content using SYBR green in vitro.

For assay [2], the target named is Hexose transporter 1 (Plasmodium falciparum) (UniProt O97467). The assay can be described thus: ST_JUDE_LEISH: Cytotoxicity at 2uM final concentration against transgenic Leishmania Mexicana promastigotes LmPfHT that are glucose transport deficient and complemented with the Plasmodium falciparum hexose transporter. Activity is measured by DNA content using SYBR green in vitro.

In assay [3] the target is Glucose transporter (Leishmania mexicana) (UniProt O61059). The assay can be described thus: ST_JUDE_LEISH: Cytotoxicity at 2uM final concentration against transgenic Leishmania Mexicana promastigotes LmGT2 that are glucose transport deficient and complemented with the L. Mexicana glucose transporter 2. Activity is measured by DNA content using SYBR green in vitro.

Solute carrier family 2, facilitated glucose transporter member 1 (Homo sapiens), sequence (P11166 whole entry): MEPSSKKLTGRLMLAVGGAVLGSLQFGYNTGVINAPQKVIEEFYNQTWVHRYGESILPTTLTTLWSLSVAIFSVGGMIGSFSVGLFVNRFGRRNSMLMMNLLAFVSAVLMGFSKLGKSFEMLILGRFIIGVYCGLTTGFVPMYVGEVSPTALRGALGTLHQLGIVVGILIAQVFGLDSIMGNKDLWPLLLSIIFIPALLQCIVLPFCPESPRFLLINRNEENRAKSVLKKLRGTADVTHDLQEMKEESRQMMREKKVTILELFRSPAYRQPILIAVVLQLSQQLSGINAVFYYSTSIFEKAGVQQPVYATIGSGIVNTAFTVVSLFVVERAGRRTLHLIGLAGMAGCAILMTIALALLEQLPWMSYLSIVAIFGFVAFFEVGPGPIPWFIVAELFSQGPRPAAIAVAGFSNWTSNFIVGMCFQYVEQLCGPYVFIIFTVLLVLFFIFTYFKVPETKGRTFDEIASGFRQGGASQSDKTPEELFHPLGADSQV

The inhibition is the relative decrease from the control value, in per cent. On to `CCOC(=O)CCCCCNC[C@H](O)c1ccccc1`, for which the inhibition is -1.32% in assay [1], -0.8% in assay [2] and -2.14% in assay [3].

`CC(Nc1ccc2c(c1)OCCO2)C(=O)Nc1cc(C(F)(F)F)ccc1N1CCOCC1` (centres undefined): the inhibition in assay [1] is 7.38%; in assay [2], 8.1%; in assay [3], 6.63%.

Turning to `COc1cccc(NC(=O)Cn2c(C)c(C#N)c3ccccc32)c1`, the inhibition worked out at 3.53% in assay [1], 5% in assay [2] and 3.36% in assay [3].

For the compound `COc1ccc(CCNc2ccnc3cc(Cl)ccc23)cc1OC`, the inhibition in assay [1] turned out to be 2.61%; in assay [2] it was 2.36%; in assay [3] it was 0.21%.

In the case of `COc1ccc2nccc([C@@H](O)CN3CCC(NC(=O)c4nc(Cl)c(Cl)c(N)c4Cl)CC3)c2c1`, the inhibition in assay [1] is -0.09%; in assay [2], -0.22%; in assay [3], 1.55%.

Take `Cc1cc(NC(=O)c2cccs2)ccc1OC1CCN(Cc2ccc(C#N)cc2)C1` (centres undefined): the inhibition in assay [1] is 2.86%; in assay [2], 4.23%; in assay [3] it was 3.26%.

Turning to `COc1ccc(Nc2nc(NN=Cc3cc(Br)c(O)cc3O)nc(Nc3ccc([N+](=O)[O-])cc3)n2)cc1`, the inhibition in assay [1] turned out to be 0.58%; in assay [2], 0.96%; in assay [3], 1.09%.

Take `Cc1nc(-c2cccc(NCc3ccccc3)c2)[nH]c1C`: the inhibition worked out at 6.94% in assay [1], 7.04% in assay [2] and 1.13% in assay [3].

`CCCC(C)Nc1nc(C)cc(N[C@@H](Cc2ccccc2)C(=O)NCc2cccc(F)c2)n1` (some centres undefined): the inhibition turned out to be 4.14% in assay [1], 4.96% in assay [2] and 2.68% in assay [3].

Take `O=C1Nc2cccc3c2C1(CCCCN1CCC(c2c[nH]c4cc(C(F)(F)F)ccc24)CC1)CCC3` (centres undefined): the results for the inhibition in assay [1], in assay [2] and in assay [3] were 3.89%, 1.75% and 0.54%, respectively.

Consider `Cc1cc(N[C@@H](Cc2ccccc2)C(=O)Nc2ccccc2)nc(NCCc2cccs2)n1`, for which the inhibition was 4.14% in assay [1], 2.39% in assay [2] and 1% in assay [3].

On to `COc1ccc(-c2cccc(NC(=O)c3ccc(C#N)cc3)c2)cc1CN(C)CCN(C)C`, for which the inhibition was 2.8% in assay [1], 2.9% in assay [2] and 0.41% in assay [3].

As to `Cc1[nH]c2ccccc2c1CC1CCN(CC2CCN(C(=O)/C=C/c3ccc(Cl)c(Cl)c3)CC2)CC1`, the inhibition in assay [1] came out at 0.92%; in assay [2], 1.33%; in assay [3], 1.79%.

Values taken from ChEMBL document CHEMBL3433997, “St. Jude Leishmania screening dataset” (2016).
